# Data taken from paper PMC4336329 (PLoS ONE, 2015).
# Screen size: about 310,000 compounds; about 14,000 (4.5%) showed an effect of 50% or more. The effect is printed as a negative number. Many of the other results were omitted from the sample, so strong results are more common in it than they were.
# Biological target: human ether-à-go-go-related gene (hERG) potassium channel (human, UniProt Q12809)
# Assay: primary screen, population patch clamp on CHO cells stably expressing hERG; higher = less effect of the substance
# 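Also: peak tail current of the secondary pulse compared with the same well before compound.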
# human ether-à-go-go-related gene (hERG) potassium channel, sequence (Q12809 whole entry, looked up): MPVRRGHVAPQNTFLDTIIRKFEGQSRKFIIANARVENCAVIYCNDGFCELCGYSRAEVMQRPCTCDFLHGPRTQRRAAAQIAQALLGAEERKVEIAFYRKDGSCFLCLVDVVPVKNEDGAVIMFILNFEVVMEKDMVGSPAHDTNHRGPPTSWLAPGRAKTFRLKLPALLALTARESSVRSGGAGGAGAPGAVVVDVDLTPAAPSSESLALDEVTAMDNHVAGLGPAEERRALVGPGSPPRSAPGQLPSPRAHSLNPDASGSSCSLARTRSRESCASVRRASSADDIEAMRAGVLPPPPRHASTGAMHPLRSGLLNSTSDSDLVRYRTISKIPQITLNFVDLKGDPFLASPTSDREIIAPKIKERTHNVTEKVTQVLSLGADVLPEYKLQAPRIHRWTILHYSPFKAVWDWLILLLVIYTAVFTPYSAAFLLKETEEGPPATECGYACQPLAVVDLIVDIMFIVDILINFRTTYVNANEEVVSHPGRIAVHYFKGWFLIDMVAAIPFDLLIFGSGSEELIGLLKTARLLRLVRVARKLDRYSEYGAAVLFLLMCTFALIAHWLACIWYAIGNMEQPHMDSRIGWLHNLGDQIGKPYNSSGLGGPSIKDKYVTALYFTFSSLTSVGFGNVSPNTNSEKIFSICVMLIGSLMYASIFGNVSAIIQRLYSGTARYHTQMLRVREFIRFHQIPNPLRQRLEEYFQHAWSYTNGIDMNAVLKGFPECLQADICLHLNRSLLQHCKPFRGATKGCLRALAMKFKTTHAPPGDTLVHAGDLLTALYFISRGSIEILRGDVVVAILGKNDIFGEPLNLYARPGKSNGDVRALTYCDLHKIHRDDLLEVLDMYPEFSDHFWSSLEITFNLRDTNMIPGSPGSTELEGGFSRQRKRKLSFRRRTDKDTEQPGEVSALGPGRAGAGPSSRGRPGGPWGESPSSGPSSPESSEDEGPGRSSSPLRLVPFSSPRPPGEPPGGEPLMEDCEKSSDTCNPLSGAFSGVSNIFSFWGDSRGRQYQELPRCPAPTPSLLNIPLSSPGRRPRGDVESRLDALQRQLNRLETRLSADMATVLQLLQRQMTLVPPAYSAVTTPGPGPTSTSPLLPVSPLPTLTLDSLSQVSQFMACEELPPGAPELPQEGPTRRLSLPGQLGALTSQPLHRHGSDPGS
row,Compound,"hERG current change (%, negative = inhibition) at 10uM"
1,CCOc1nc(NCCO)nc(Nc2ccc([N+](=O)[O-])cc2)n1,-9.66%
2,Cc1cc(OCC(=O)NCc2ccccn2)c2c(C)c(C)c(=O)oc2c1,-11.2%
3,CCN(CC)C(=O)C1CCCN(c2ccc([N+](=O)[O-])cc2)C1 (centres unmarked),-52.2%
4,CC(=O)c1ccc(NC(=O)C2CCCN2S(=O)(=O)c2ccc(F)cc2)cc1 (centres unmarked),-16.6%
5,CCCc1ccc(-c2cc(C(=O)NC3=NCCS3)c3ccccc3n2)cc1,-2.06%
6,C(=N\Nc1nncc2ccccc12)/c1ccccc1,1.52%
7,Cc1ccc(-n2c3c(cc(C(=O)O)c2=O)C(=O)CC(C)(C)C3)cc1,19.2%
8,CCS(=O)(=O)n1nc(-c2ccccc2)cc1N,7.55%
9,Cc1nc2scc(C)n2c(=O)c1S(=O)(=O)NCC1CCN(Cc2ccc(F)cc2)CC1,-49.7%
10,COCCCn1c(SCC(=O)Nc2cccc(C)n2)nnc1-c1ccco1,-69.3%
11,CC(=O)Oc1ccc(/C=C(\NC(=O)c2ccco2)C(=O)NCc2ccccc2)cc1,-68.3%
12,CC(C)n1c(=N)c(C(=O)NCCc2ccccc2)cc2c(=O)n3ccccc3nc21,-75.1%
13,COC(=O)c1cc(OC)c(OC)cc1NC(=O)Cc1cccs1,0.709%
14,CC1=NN(Cc2ccccc2)C(=O)C1,-0.313%
15,O=C(CN1CC=C(c2ccccc2)CC1)Nc1c(Cl)cccc1Cl,4.21%
16,CC(C)(C)C1=C(C#N)C(c2cccnc2)C(C#N)=C(N)O1 (centres unmarked),4.42%
17,CCc1ccc(NC(=O)c2ccc(C3SCC(=O)N3CCc3ccccc3)cc2)cc1 (centres unmarked),6.22%
18,Cc1cc(C)nc(N2Cc3ccccc3C2=N)n1,-56%
19,O=C(Nc1ccccc1)c1nccn1Cc1ccc(F)cc1,-10.9%

row,Compound,"hERG current change (%, negative = inhibition) at 10uM"
1,C=CCNc1nc(Nc2ccc([N+](=O)[O-])cc2)nc(OC)n1,-14.1%
2,COc1ccc(NC(=O)Cc2nnc(SCC(=O)NC3CCCC3)n2C)cc1,15.3%
3,COc1ccc(CNCc2ccc3ccccc3c2)c(OC)c1.O=C(O)C(=O)O,-68.3%
4,CCN1CCCC(OC(=O)C(c2ccccc2)c2ccccc2)C1.Cl (centres unmarked),-66.1%
5,COc1ccc(/C=N/NC(=O)c2ccc(Cn3cc([N+](=O)[O-])cn3)o2)cc1O,15.8%
6,COc1cc(/C=C(/C#N)C(=O)Nc2ccccc2)c(Br)cc1OCc1ccc(C(=O)O)cc1,9.98%
7,c1ccc(-c2cn(CC3CCCCC3)nn2)cc1,-1.74%
8,COc1cc(OC)cc(C(=O)N2CCN(c3ccccc3F)CC2)c1,-11.6%
9,O=C(CN1CCN(CC(=O)Nc2ccc(F)cc2)CC1)NCC1(N2CCOCC2)CCCCC1,-73.4%
10,Cc1cc(C)c(C(=O)CN2C(=O)NC3(CCC(C)CC3)C2=O)cc1C (centres unmarked),11.1%
11,COc1cc(C)c(Cl)c(C)c1S(=O)(=O)NC1CC(C)(C)NC(C)(C)C1,7.91%
12,CNC(=O)COC(=O)c1ccccc1Oc1ccccc1,-5.63%
13,CC(Nc1nc(N2CCCCC2)nc2ccccc12)c1ccccc1 (centres unmarked),-63.6%
14,CCOC(=O)CSC1=NC(=O)/C(=C\c2ccc(OC(C)=O)cc2)S1,13.1%
15,COc1ccc(C)cc1NC(=O)C(OC(=O)Cn1cnc2c1c(=O)n(C)c(=O)n2C)c1ccccc1 (centres unmarked),-7.98%
16,Cc1ccc(NC(=O)CCSc2nnc(-c3ccco3)o2)cc1,9.02%
17,CCOC(=O)c1ccc(NC(=O)c2sc3nc4n(c(=O)c3c2C)CCC4)cc1,8.82%
18,Cc1ccc2[nH]c3c(=O)n(CC(=O)NCCCN(C)Cc4ccccc4)ncc3c2c1,-31.6%
19,COc1ccc(-c2cc(C(=O)Nc3ccccc3F)on2)cc1,23.3%

row,Compound,"hERG current change (%, negative = inhibition) at 10uM"
1,CC1CCN(S(=O)(=O)c2ccc(NC(=O)CCN3C(=O)C4CC=CCC4C3=O)cc2)CC1 (centres unmarked),-25.3%
2,CCCC(c1nnnn1C1CCCCC1)N1CCN(C2CCCC2)CC1.Cl (centres unmarked),-46.4%
3,CN(CC(=O)Nc1ccncc1)S(=O)(=O)c1ccc(Cl)cc1,-5.97%
4,CCCn1c(N2CCN(C(=O)Nc3ccc(Cl)cc3)CC2)nc2ccccc21,-16.8%
5,O=C(Nc1ccc2c(c1)OCO2)c1ccc(N2C(=O)c3ccccc3C2=O)cc1,-5.61%
6,CCOc1cc(CN2CCCC(CNC(=O)c3ccc(F)cc3)C2)ccc1OC (centres unmarked),-66.2%
7,CCCCN1C(Nc2ccccc2)=NC[C@@H]1CC(C)C,-34.5%
8,Cc1cc(Br)ccc1OCC(=O)N1CCCCCC1,-12.1%
9,Cc1ccc(C)c(S(=O)(=O)N2CCN(C(=O)c3ccc(OCc4c(C)noc4C)cc3)CC2)c1,-21.9%
10,Cc1ccc(CS(=O)Cc2ccc(C(=O)N3CCN(c4ccccc4)CC3)o2)cc1 (centres unmarked),-14.8%
11,CC12CC3(C)CC(C)(C1)CC(C(=O)NC(=S)NC(C)(C)C)(C2)C3,13.3%
12,CCOC(=O)N1CCC(N(CCN(C)C)C(=S)Nc2cccc(Cl)c2C)CC1,12.5%
13,CN1CCc2c(sc(N)c2C(=O)O)C1,20.8%
14,O=C(C1CCN(S(=O)(=O)c2cccnc2)CC1)N1CCN(c2ccc(Cl)cc2)CC1,-56.2%
15,COC(=O)c1ccc(N2C(=O)Nc3ccccc3N2O)cc1,12.5%
16,CC(C)CCOP(N)(=O)Oc1ccccc1Cl (centres unmarked),18.1%
17,NC(=O)c1ccc(NC(=O)CSc2nc3ccccc3c(=O)n2CCCN2CCOCC2)cc1,-5.06%
18,CCC(C)NC(=O)COc1ccccc1[N+](=O)[O-] (centres unmarked),16%
